Holding throughout (test): HT-SELEX; high values mean tight binding
What all share (details): protein: recombinant; vector His6-GST; dsDNA, one strand shown

Test [1] deals with T1, SALL4 ZFC4 WT (HT-SELEX) (Mus musculus, UniProt Q8BX22 870-940).
T1 sequence: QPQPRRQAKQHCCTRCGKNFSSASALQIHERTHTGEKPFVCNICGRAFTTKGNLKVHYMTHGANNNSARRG
Summed up:
(§1)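 Each canonical k-mer's binding signal is its read fraction expressed as fold change over the initial random library. Reads came from MiSeq sequencing, scanned for 6-mers, after up to 6 triplicate cycles in which purified recombinant mouse SALL4 zinc finger cluster 4 (residues 870–940, 1 µg) bound library DNA (1.5 µg first cycle, 200 ng later) in 100 µl of 10 mM Tris–HCl pH 7.5, 50 mM NaCl, poly(dI-dC), DTT for 10 min at room temperature. Complexes were then Ni2+ bead-captured, washed, PCR-amplified and reselected.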

In test [2] the target is T2, SALL4 ZFC4 R900W (HT-SELEX) (Mus musculus, UniProt Q8BX22 870-940, R900W).
T2 sequence: T1 sequence with R31W
The gist of the method:
as §1

Test [3] has as its target T3, SALL4 ZFC4 G921D (HT-SELEX) (Mus musculus, UniProt Q8BX22 870-940, G921D).
T3 sequence: T1 sequence with G52D
Summed up: as §1

Where a chain is given by its changes, count along the chain named.

In the case of ACTAAG, the figures for the binding signal in test [1], in test [2] and in test [3] were 1.42 ± 0.0426 fold-change vs cycle 0, 1.61 ± 0.0315 fold-change vs cycle 0 and 1.45 ± 0.0661 fold-change vs cycle 0, respectively.

For ACATGT, the binding signal was 1.28 ± 0.0279 fold-change vs cycle 0 in test [1] and 1.4 ± 0.0207 fold-change vs cycle 0 in test [2].

For AGTCAG, the binding signal in test [1] is 0.822 ± 0.0342 fold-change vs cycle 0; in test [2], 0.958 ± 0.0579 fold-change vs cycle 0.

Consider AATACC, for which the figures for the binding signal in test [1] and in test [2] were 1.3 ± 0.0373 fold-change vs cycle 0 and 1.33 ± 0.0245 fold-change vs cycle 0, respectively.

Take ATCTCA: the binding signal in test [1] was 1.42 ± 0.0416 fold-change vs cycle 0; in test [2], 1.5 ± 0.0539 fold-change vs cycle 0; in test [3], 1.43 ± 0.0584 fold-change vs cycle 0.

With ATTTGC, the binding signal was determined as 0.914 ± 0.0535 fold-change vs cycle 0 in test [1], 0.9 ± 0.0391 fold-change vs cycle 0 in test [2] and 0.981 ± 0.0312 fold-change vs cycle 0 in test [3].

In the case of CAAAAG, the binding signal in test [1] is 1.03 ± 0.0267 fold-change vs cycle 0; in test [2], 1.17 ± 0.0219 fold-change vs cycle 0; in test [3] it was 1.153 ± 0.00875 fold-change vs cycle 0.

As to AGTATA, the results for the binding signal in test [1], in test [2] and in test [3] were 2.16 ± 0.0916 fold-change vs cycle 0, 2.13 ± 0.148 fold-change vs cycle 0 and 1.85 ± 0.204 fold-change vs cycle 0, respectively.

On to ACCGTG, for which the values for the binding signal in test [1], in test [2] and in test [3] were 0.361 ± 0.00928 fold-change vs cycle 0, 0.456 ± 0.013 fold-change vs cycle 0 and 0.547 ± 0.0682 fold-change vs cycle 0, respectively.

For CTAGCA, the binding signal in test [1] came out at 0.695 ± 0.0294 fold-change vs cycle 0; in test [2], 0.782 ± 0.0282 fold-change vs cycle 0; in test [3] it was 0.86 ± 0.0269 fold-change vs cycle 0.

In the case of CCAAGA, the values for the binding signal in test [1], in test [2] and in test [3] were 0.78 ± 0.0182 fold-change vs cycle 0, 0.888 ± 0.03 fold-change vs cycle 0 and 0.931 ± 0.0131 fold-change vs cycle 0, respectively.

ACCCTC: the binding signal was 0.489 ± 0.00987 fold-change vs cycle 0 in test [1], 0.562 ± 0.0409 fold-change vs cycle 0 in test [2] and 0.66 ± 0.0504 fold-change vs cycle 0 in test [3].

In the case of GACCAC, the binding signal amounted to 0.381 ± 0.00949 fold-change vs cycle 0 in test [1], 0.448 ± 0.0299 fold-change vs cycle 0 in test [2] and 0.55 ± 0.0669 fold-change vs cycle 0 in test [3].

For GCATGA, the binding signal in test [1] was 0.7 ± 0.0187 fold-change vs cycle 0; in test [2] it was 0.753 ± 0.0226 fold-change vs cycle 0; in test [3] it was 0.824 ± 0.0395 fold-change vs cycle 0.

In the case of AATGTG, the binding signal in test [1] was determined as 1.15 ± 0.0171 fold-change vs cycle 0; in test [2], 1.23 ± 0.0476 fold-change vs cycle 0; in test [3], 1.25 ± 0.0281 fold-change vs cycle 0.

For TACGTA, the binding signal in test [1] was found to be 1.26 ± 0.0297 fold-change vs cycle 0; in test [2], 1.33 ± 0.109 fold-change vs cycle 0; in test [3], 1.23 ± 0.0963 fold-change vs cycle 0.

Consider GTACGA, for which the results for the binding signal in test [1], in test [2] and in test [3] were 0.706 ± 0.0277 fold-change vs cycle 0, 0.794 ± 0.0311 fold-change vs cycle 0 and 0.843 ± 0.0399 fold-change vs cycle 0, respectively.

Consider CTCACC, for which the binding signal amounted to 0.488 ± 0.0202 fold-change vs cycle 0 in test [1], 0.56 ± 0.0155 fold-change vs cycle 0 in test [2] and 0.677 ± 0.0522 fold-change vs cycle 0 in test [3].

With ATAAGC, the binding signal was determined as 1.34 ± 0.0651 fold-change vs cycle 0 in test [1], 1.21 ± 0.0666 fold-change vs cycle 0 in test [2] and 1.22 ± 0.0552 fold-change vs cycle 0 in test [3].

With ACAGAT, the binding signal was 1.32 ± 0.0342 fold-change vs cycle 0 in test [1], 1.4 ± 0.028 fold-change vs cycle 0 in test [2] and 1.37 ± 0.0364 fold-change vs cycle 0 in test [3].

With AAACAA, the binding signal in test [1] was determined as 1.75 ± 0.117 fold-change vs cycle 0; in test [2] it was 1.82 ± 0.0942 fold-change vs cycle 0; in test [3], 1.66 ± 0.151 fold-change vs cycle 0.

Regarding ACGGGA, the binding signal in test [1] amounted to 0.422 ± 0.0189 fold-change vs cycle 0; in test [2] it was 0.506 ± 0.0223 fold-change vs cycle 0; in test [3], 0.583 ± 0.0299 fold-change vs cycle 0.

For the sequence ACGTAG, the binding signal in test [1] was determined as 0.7133 ± 0.00555 fold-change vs cycle 0; in test [2] it was 0.792 ± 0.0458 fold-change vs cycle 0; in test [3], 0.864 ± 0.0314 fold-change vs cycle 0.

Consider CAGTGC, for which the binding signal in test [1] was 0.318 ± 0.0186 fold-change vs cycle 0; in test [2], 0.355 ± 0.00797 fold-change vs cycle 0; in test [3] it was 0.491 ± 0.0442 fold-change vs cycle 0.

Take ACCTCC: the results for the binding signal in test [1], in test [2] and in test [3] were 0.552 ± 0.031 fold-change vs cycle 0, 0.625 ± 0.0479 fold-change vs cycle 0 and 0.721 ± 0.0399 fold-change vs cycle 0, respectively.

Turning to GGTAGA, the binding signal in test [1] came to 0.746 ± 0.0282 fold-change vs cycle 0; in test [2] it was 0.849 ± 0.0219 fold-change vs cycle 0; in test [3] it was 0.892 ± 0.0246 fold-change vs cycle 0.

Consider ACGAGA, for which the binding signal was 0.811 ± 0.0345 fold-change vs cycle 0 in test [1], 0.922 ± 0.0447 fold-change vs cycle 0 in test [2] and 0.957 ± 0.0409 fold-change vs cycle 0 in test [3].

Regarding AAGCAA, the binding signal in test [1] is 1.18 ± 0.0487 fold-change vs cycle 0; in test [2], 1.24 ± 0.0583 fold-change vs cycle 0; in test [3], 1.23 ± 0.0475 fold-change vs cycle 0.

On to GGGAAA, for which the results for the binding signal in test [1], in test [2] and in test [3] were 0.693 ± 0.0334 fold-change vs cycle 0, 0.767 ± 0.0294 fold-change vs cycle 0 and 0.812 ± 0.0285 fold-change vs cycle 0, respectively.

Values taken from paper PMC9838217, “Structure of SALL4 zinc finger domain reveals link between AT-rich DNA binding and Okihiro syndrome”.
